Experimental data reported in PubChem BioAssay (Tox21).
Results filed as inconclusive are left out. Calls of active or inactive are those of the source. Unless noted, the call rests on the fitted dose curve; in most records, active means well fitted curve in the direction sought with a large enough effect in the repeat runs; inconclusive means weak or mixed curves; inactive means no such curve, though single readings can be large; an effect the other way counts as inactive or inconclusive.

What was measured:
[1] = qHTS assay to identify small molecule agonists of the peroxisome proliferator-activated receptor delta (PPARd) signaling pathway - cell viability counter screen (AID 743211); further: nearly all actives have a fitted effect of over 55% in size
Method in brief: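 HEK293H PPARd-bla, 3000 cells/well; 5 h preincubation 37C/5% CO2; cpd in DMSO, 17 h 37C; B/G FRET substrate 2 h RT; CellTiter-Glo 30 min RT, luminescence.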

[2] = molecular target: Peroxisome proliferator-activated receptor delta (Homo sapiens) (UniProt Q03181); test: qHTS assay to identify small molecule agonists of the peroxisome proliferator-activated receptor delta (PPARd) signaling pathway (AID 743212; calls by dose curve)
Sequence of Peroxisome proliferator-activated receptor delta (Homo sapiens) (Q03181 whole entry, looked up): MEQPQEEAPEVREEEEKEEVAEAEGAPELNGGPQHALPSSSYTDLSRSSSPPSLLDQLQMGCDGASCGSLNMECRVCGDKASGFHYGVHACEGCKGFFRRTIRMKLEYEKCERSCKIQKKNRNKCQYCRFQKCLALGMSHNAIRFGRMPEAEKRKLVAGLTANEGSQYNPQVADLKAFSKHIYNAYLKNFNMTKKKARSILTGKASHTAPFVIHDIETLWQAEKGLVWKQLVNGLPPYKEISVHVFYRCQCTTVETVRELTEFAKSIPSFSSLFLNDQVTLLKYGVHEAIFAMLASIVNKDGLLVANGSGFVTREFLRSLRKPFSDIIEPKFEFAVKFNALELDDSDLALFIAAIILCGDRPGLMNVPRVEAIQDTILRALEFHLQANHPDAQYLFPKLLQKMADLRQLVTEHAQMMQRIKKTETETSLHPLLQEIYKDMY
Method in brief: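 HEK293H UAS-bla reporter cells, human PPARd system; compounds delivered in DMSO after 5 h plating, then at 37 C. Beta-lactamase FRET read, 2 h RT substrate step.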

[3] = qHTS assay to identify small molecule antagonists of the peroxisome proliferator-activated receptor delta (PPARd) signaling pathway - cell viability counter screen (AID 743213); further: nearly all actives have a fitted effect of over 50% in size
Method in brief: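 Agonist-stimulated (L165041, 300 nM final) HEK293H PPARd UAS-bla cells are exposed to compounds for 17 h at 37 C, and ATP-based luminescence (CellTiter-Glo) from the same wells reports cytotoxicity.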

[4] = qHTS assay to identify small molecule agonists of the farnesoid-X-receptor (FXR) signaling pathway - cell viability counter screen (AID 743218); further: nearly all actives have a fitted effect of over 45% in size
Method in brief: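 FXR-UAS-bla HEK 293T cells, plated 5 h at 37 C, were exposed to compounds for 16 h at 37 C. CellTiter-Glo was then added to the same wells as the bla readout; luminescence read after 30 min at room temperature.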

[5] = molecular target: Bile acid receptor (Homo sapiens) (UniProt Q96RI1); test: qHTS assay to identify small molecule agonists of the farnesoid-X-receptor (FXR) signaling pathway (AID 743220; active means well fitted activation curve with a large enough effect in the signal ratio in the repeat runs, not every such curve was filed as active; the % refers to the signal ratio)
Sequence of Bile acid receptor (Homo sapiens) (Q96RI1 whole entry, looked up): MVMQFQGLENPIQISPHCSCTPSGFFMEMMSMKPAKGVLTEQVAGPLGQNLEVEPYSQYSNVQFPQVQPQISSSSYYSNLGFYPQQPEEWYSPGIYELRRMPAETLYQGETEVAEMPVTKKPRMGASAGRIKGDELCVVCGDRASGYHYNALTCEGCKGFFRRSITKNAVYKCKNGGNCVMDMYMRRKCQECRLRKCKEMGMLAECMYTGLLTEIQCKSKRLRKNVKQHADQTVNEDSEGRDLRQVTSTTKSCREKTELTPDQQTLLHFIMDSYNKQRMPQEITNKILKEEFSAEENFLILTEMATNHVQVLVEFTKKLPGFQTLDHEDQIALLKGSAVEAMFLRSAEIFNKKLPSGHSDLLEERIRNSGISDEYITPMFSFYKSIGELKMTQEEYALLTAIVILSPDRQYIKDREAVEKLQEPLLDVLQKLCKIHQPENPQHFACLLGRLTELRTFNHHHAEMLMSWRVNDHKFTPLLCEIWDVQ
Method in brief: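 Beta-lactamase reporter under UAS control in GeneBLAzer FXR HEK 293T cells (5000/well) measured with LiveBLAzer FRET substrate after 2 h at room temperature. Compound exposure lasted 16 h at 37C.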

[6] = qHTS assay to identify small molecule antagonists of the farnesoid-X-receptor (FXR) signaling pathway - cell viability counter screen (AID 743221; active means well fitted cell-killing curve with a large enough effect in the repeat runs, not every such curve was filed as active; further: nearly all actives have a fitted effect of over 50% in size)
Method in brief: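 Luminescence from CellTiter-Glo measures cytotoxicity in GeneBLAzer FXR-UAS-bla HEK 293T cells. Cells were exposed to compounds with 50 uM chenodeoxycholic acid (final) for 16 h at 37 C, in wells also used for the reporter readout.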

[7] = molecular target: Vitamin D3 receptor (Homo sapiens) (UniProt P11473); test: qHTS assay to identify small molecule agonists of the vitamin D receptor (VDR) signaling pathway (AID 743222; calls by dose curve)
Sequence of Vitamin D3 receptor (Homo sapiens) (P11473 whole entry, looked up): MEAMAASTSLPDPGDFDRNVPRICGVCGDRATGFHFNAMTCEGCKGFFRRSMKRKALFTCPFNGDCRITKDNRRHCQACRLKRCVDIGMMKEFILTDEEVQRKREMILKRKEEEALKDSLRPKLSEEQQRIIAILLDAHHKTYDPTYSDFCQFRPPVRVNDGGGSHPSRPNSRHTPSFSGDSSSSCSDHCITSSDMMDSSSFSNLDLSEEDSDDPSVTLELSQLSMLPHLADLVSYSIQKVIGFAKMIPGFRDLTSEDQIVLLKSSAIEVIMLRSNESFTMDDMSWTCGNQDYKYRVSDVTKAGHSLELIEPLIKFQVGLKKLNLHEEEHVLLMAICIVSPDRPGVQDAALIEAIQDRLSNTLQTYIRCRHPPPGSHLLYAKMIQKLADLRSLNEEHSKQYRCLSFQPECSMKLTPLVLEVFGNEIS
Method in brief: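 VDR-bla cells were plated 4 h at 37C/5% CO2, then exposed to compounds in DMSO for 16 h. After LiveBLAzer B/G FRET substrate addition and 2 h at room temperature, beta-lactamase reporter fluorescence was read.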

[8] = molecular target: Vitamin D3 receptor (Homo sapiens) (UniProt P11473); test: qHTS assay to identify small molecule antagonists of the vitamin D receptor (VDR) signaling pathway (AID 743223; active means well fitted inhibition curve with a large enough effect in the signal ratio in the repeat runs, not every such curve was filed as active; the % refers to the signal ratio)
Method in brief: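 Antagonist mode uses 1alpha,25-dihydroxyvitamin D3 at 3 nM final as stimulus. VDR-bla cells receive compounds in DMSO, incubate 16 h at 37C, then a beta-lactamase FRET substrate for 2 h at room temperature before fluorescence measurement.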

[9] = qHTS assay to identify small molecule agonists of the vitamin D receptor (VDR) signaling pathway - cell viability counter screen (AID 743224); further: series mostly up to about 63 µM; nearly all actives have a fitted effect of over 50% in size
Method in brief: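 VDR-bla cells were preincubated 4 h at 37C/5% CO2, then exposed to compounds for 16 h. After the 2 h room-temperature bla FRET read, CellTiter-Glo was added to the same wells and luminescence read after 30 min.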

[10] = qHTS assay to identify small molecule antagonists of the vitamin D receptor (VDR) signaling pathway - cell viability counter screen (AID 743225); further: nearly all actives have a fitted effect of over 50% in size
Method in brief: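 Read-out: CellTiter-Glo luminescence measured 30 min after reagent addition at room temperature. Cells were VDR-bla HEK 293T exposed 16 h at 37C, 5% CO2, to compound with 3 nM final calcitriol agonist.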

[11] = qHTS assay to identify small molecule agonists of the NFkB signaling pathway (AID 1159509; active means well fitted curve in the direction sought with a large enough effect in the signal ratio in the repeat runs, not every such curve was filed as active; the % refers to the signal ratio; further: series mostly up to about 61 µM)
Method in brief: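 After overnight attachment, reporter cells received test compounds, DMSO or positive controls and were incubated 5 hr at 37 C. FRET substrate was then added for 1.5 hr at room temperature before dual-emission fluorescence reading.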

[12] = qHTS assay to identify small molecule agonists of the NFkB signaling pathway - cell viability counter screen (AID 1159515; calls by dose curve; further: series mostly up to about 61 µM; nearly all actives have a fitted effect of over 55% in size)
Method in brief: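 NFkB-bla ME-180 cells, 2,000/well, were plated overnight at 37 C, 5% CO2, then exposed to compounds in DMSO for 5 hr. After the bla FRET read, CellTiter-Glo was added to the same wells; luminescence was read after 30 min at room temperature.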

[13] = qHTS assay to identify small molecule agonists of the endoplasmic reticulum stress response signaling pathway (AID 1159516; active means well fitted activation curve with a large enough effect in the signal ratio in the repeat runs, not every such curve was filed as active; the % refers to the signal ratio)
Method in brief: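 CellSensor ESRE-bla HeLa cells, carrying a beta-lactamase reporter driven by the ER stress response element, were plated overnight and exposed to compounds for 5 hr at 37 C. Reporter activity was read as FRET substrate fluorescence after 2 hr at room temperature.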

[14] = qHTS assay to identify small molecule agonists of the endoplasmic reticulum stress response signaling pathway - cell viability counter screen (AID 1159517; calls by dose curve)
Method in brief: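 Cells, HeLa ESRE-bla; density, 1,500/well; dosing, 5 hr at 37 C, 5% CO2; readout, CellTiter-Glo luminescence after 30 min RT.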

[15] = qHTS assay to identify small molecule antagonists of the retinoid-related orphan receptor gamma (ROR-gamma) signaling pathway - cell viability counter screen (AID 1159520); further: nearly all actives have a fitted effect of over 50% in size
Method in brief: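 Cytotoxicity was read from cellular ATP (CellTiter-Glo luminescence) after 16 hr at 37 C with 1 uM doxycycline induction. The inducer was added 2 hr after compound transfer to Tet-on ROR gamma CHO cells.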

[16] = molecular target: Nuclear receptor ROR-gamma (Homo sapiens) (UniProt P51449); test: qHTS assay to identify small molecule antagonists of the retinoid-related orphan receptor gamma (ROR-gamma) signaling pathway (AID 1159521)
Method in brief: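 CHO Tet-on RORγ, RORE-luc reporter. Cpd 2 h pre-incubation, then dox hyclate 1 uM final, 16 h, 37 C/5% CO2. ONE-Glo luminescence; decrease = antagonist.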

[17] = qHTS assay to identify small molecule agonists of the AP-1 signaling pathway - cell viability counter screen (AID 1159525; calls by dose curve; further: nearly all actives have a fitted effect of over 55% in size)
Method in brief: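 Luminescent ATP readout (Cell Titer Glo, 30 min RT), normalised to DMSO and tetra n-octyl ammonium bromide controls. Cells were ME-180 AP-1-bla in 0.5% dialyzed FBS Opti-MEM, with a 5 h, 37 °C compound exposure.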

[18] = qHTS assay to identify small molecule agonists of the AP-1 signaling pathway (AID 1159526; calls by dose curve)
[19] = molecular target: Peroxisome proliferator-activated receptor delta (Homo sapiens) (UniProt Q03181); test: qHTS assay to identify small molecule antagonists of the peroxisome proliferator-activated receptor delta (PPARd) signaling pathway (AID 743215; active means well fitted inhibition curve with a large enough effect in the signal ratio in the repeat runs, not every such curve was filed as active; the % refers to the signal ratio; further: series mostly up to about 62 µM)
Method in brief: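 PPARd UAS-bla HEK293H cells were pre-incubated 5 h at 37 C, then given test compounds in DMSO plus agonist L165041 (300 nM final). After 17 h at 37 C, beta-lactamase FRET substrate was added; fluorescence read after 2 h at room temperature.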

[20] = molecular target: Bile acid receptor (Homo sapiens) (UniProt Q96RI1); test: qHTS assay to identify small molecule antagonists of the farnesoid-X-receptor (FXR) signaling pathway (AID 743217; active means well fitted inhibition curve with a large enough effect in the signal ratio in the repeat runs, not every such curve was filed as active; the % refers to the signal ratio)
Method in brief: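 FXR-UAS-bla HEK 293T cells pre-incubated 5 h at 37 °C, then exposed to compounds with chenodeoxycholic acid (50 uM final) for 16 h at 37 °C. Beta-lactamase reporter read by LiveBLAzer B/G FRET substrate fluorescence after 2 h at room temperature.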

Measured: Potency

CNCC(O)c1ccc(O)cc1 (stereo not drawn)
not listed: [19] | [20]
inactive: all other assays above

Nc1cccc(Cl)c1
not listed: [1]
inactive: all other assays above

C=CC#N
not listed: [2] | [5] | [19] | [20]
inactive: all other assays above

CNc1cnn(-c2cccc(C(F)(F)F)c2)c(=O)c1Cl
not listed: [1] | [10] | [20]
inactive: all other assays above

CC(=O)C1CCOC1=O (stereo not drawn)
not listed: [1] | [20]
inactive: all other assays above

Oc1c(Br)cc(Br)cc1Br
not listed: [5] | [7] | [8] | [20]
inactive: all other assays above

Cc1ccc(N)cc1
not listed: [2] | [5] | [7] | [8] | [19] | [20]
inactive: all other assays above
